For assay [1], the target named is Protein kinase C gamma type (Homo sapiens) (UniProt P05129). The following applies: at 1 µM.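 Note: each value is an averaged percent inhibition of the enzyme.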
For assay [2], the target named is T1, Protein kinase C iota type (Homo sapiens) (UniProt P41743).
T1 sequence (whole entry): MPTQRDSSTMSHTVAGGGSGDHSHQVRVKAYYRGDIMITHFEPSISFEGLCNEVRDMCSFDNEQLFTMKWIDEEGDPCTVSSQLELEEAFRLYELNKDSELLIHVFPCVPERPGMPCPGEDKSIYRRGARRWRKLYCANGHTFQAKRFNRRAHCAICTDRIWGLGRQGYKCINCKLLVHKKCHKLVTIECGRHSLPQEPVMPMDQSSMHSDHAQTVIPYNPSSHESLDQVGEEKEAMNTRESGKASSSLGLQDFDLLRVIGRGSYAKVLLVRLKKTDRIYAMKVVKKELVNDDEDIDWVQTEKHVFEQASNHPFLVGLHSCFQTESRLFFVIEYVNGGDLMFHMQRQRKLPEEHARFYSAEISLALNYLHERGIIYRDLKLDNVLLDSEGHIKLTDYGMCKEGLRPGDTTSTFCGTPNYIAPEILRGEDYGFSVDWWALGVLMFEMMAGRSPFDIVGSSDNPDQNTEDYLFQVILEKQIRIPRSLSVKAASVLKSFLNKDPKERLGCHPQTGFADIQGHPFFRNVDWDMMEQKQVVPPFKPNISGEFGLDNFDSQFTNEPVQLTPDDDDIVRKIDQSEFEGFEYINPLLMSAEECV
Conditions: at 0.1 µM.

For assay [3], the target named is T1, Protein kinase C iota type (Homo sapiens). The following applies: at 1 µM.
The target in assay [4] is Protein kinase C theta type (Homo sapiens) (UniProt Q04759). The following applies: at 0.1 µM.
Chain of Protein kinase C theta type (Homo sapiens) (Q04759 whole entry, looked up): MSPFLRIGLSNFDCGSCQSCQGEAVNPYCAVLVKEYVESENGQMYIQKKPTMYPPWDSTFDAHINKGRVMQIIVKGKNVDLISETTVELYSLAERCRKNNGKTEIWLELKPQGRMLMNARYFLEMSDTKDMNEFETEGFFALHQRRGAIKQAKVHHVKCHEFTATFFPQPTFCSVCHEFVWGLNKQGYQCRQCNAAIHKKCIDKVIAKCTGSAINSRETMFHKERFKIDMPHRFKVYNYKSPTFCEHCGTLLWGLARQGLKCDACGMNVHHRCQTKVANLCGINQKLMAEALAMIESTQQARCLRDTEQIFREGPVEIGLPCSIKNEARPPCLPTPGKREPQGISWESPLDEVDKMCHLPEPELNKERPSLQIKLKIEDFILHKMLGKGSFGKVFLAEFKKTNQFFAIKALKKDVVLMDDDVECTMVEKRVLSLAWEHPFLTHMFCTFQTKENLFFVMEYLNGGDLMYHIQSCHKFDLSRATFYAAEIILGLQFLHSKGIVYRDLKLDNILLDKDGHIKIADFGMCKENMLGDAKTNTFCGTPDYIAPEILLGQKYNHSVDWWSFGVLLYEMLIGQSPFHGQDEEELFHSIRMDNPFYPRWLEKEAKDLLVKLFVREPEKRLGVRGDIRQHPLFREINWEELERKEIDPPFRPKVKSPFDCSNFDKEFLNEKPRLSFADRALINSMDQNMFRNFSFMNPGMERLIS
Assay [5] shares this target. Conditions: at 1 µM.
In assay [6] the target is Protein kinase C beta type (Homo sapiens) (UniProt P05771). Conditions: at 0.1 µM.
Chain of Protein kinase C beta type (Homo sapiens) (P05771 2-671 limits assumed): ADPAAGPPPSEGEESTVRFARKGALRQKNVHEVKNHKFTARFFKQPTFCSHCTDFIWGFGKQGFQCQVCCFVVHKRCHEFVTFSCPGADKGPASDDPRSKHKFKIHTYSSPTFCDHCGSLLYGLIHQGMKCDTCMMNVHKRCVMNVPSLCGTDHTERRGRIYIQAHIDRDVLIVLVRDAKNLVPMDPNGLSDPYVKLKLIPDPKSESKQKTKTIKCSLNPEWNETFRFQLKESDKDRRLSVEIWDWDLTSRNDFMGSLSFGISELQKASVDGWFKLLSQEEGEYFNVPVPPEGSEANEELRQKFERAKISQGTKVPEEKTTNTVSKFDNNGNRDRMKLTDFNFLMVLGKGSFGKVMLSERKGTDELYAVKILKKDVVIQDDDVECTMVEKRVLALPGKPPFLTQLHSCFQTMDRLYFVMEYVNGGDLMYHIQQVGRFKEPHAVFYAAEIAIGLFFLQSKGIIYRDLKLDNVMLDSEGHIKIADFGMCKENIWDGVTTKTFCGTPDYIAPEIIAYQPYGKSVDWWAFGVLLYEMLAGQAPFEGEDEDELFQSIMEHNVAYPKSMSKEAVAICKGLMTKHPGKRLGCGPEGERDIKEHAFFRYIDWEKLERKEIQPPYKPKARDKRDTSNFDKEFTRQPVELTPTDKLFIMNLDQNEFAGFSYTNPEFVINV
Assay [7] has the same target. Conditions: at 1 µM.
Assay [8] addresses T2, Serine/threonine-protein kinase D1 (Homo sapiens) (UniProt Q15139).
T2 sequence (whole entry): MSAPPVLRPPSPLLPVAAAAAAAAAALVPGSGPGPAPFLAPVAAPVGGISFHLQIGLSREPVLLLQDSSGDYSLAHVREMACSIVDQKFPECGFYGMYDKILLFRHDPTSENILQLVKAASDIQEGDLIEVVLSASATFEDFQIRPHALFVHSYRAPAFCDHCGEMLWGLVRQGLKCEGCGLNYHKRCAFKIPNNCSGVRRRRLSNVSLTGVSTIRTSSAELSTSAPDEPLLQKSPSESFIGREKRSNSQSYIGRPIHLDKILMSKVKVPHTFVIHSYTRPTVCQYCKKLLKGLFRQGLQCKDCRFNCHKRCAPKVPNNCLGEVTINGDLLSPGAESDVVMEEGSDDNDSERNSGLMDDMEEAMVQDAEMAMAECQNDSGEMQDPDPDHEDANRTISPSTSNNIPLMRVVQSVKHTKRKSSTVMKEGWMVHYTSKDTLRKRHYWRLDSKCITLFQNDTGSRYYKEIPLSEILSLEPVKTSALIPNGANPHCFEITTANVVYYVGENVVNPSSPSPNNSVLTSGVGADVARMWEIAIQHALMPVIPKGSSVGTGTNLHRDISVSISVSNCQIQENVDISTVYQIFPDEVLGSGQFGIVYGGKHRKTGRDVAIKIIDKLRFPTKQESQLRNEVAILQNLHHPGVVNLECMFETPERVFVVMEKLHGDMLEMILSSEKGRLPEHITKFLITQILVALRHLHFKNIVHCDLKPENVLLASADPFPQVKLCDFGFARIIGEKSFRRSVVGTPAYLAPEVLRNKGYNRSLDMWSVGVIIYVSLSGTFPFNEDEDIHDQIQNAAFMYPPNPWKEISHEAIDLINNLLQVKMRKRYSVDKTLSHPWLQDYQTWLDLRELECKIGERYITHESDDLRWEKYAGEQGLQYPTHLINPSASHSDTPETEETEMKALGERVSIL
The following applies: at 0.1 µM.

Assay [9] addresses T2, Serine/threonine-protein kinase D1 (Homo sapiens). The following applies: at 1 µM.
In assay [10] the target is T3, Serine/threonine-protein kinase D2 (Homo sapiens) (UniProt Q9BZL6).
T3 sequence (whole entry): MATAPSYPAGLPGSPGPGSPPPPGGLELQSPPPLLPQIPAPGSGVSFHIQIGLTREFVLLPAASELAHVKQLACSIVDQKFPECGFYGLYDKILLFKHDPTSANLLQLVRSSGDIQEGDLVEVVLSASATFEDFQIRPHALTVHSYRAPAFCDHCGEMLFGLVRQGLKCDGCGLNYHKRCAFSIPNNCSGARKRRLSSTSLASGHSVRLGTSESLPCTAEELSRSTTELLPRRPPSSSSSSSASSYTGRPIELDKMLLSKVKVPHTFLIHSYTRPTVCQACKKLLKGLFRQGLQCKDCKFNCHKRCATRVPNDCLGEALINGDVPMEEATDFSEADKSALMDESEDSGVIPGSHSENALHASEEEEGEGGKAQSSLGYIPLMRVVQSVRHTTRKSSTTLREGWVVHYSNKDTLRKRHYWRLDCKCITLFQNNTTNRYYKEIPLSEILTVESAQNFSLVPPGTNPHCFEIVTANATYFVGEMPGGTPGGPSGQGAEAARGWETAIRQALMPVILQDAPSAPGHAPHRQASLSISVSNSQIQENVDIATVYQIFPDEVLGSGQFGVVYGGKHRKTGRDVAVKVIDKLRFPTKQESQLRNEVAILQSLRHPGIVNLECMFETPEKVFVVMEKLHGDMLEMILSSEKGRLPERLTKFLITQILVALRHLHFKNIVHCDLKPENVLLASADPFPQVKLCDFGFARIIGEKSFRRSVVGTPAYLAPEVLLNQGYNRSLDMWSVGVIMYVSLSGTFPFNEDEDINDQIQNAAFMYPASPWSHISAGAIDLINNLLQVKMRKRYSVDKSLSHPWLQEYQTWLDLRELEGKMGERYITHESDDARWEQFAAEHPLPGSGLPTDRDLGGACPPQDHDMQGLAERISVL
Conditions: at 0.1 µM.

The target of assay [11] is T3, Serine/threonine-protein kinase D2 (Homo sapiens). The following applies: at 1 µM.
The target in assay [12] is T4, Serine/threonine-protein kinase D3 (Homo sapiens) (UniProt O94806).
T4 sequence (whole entry): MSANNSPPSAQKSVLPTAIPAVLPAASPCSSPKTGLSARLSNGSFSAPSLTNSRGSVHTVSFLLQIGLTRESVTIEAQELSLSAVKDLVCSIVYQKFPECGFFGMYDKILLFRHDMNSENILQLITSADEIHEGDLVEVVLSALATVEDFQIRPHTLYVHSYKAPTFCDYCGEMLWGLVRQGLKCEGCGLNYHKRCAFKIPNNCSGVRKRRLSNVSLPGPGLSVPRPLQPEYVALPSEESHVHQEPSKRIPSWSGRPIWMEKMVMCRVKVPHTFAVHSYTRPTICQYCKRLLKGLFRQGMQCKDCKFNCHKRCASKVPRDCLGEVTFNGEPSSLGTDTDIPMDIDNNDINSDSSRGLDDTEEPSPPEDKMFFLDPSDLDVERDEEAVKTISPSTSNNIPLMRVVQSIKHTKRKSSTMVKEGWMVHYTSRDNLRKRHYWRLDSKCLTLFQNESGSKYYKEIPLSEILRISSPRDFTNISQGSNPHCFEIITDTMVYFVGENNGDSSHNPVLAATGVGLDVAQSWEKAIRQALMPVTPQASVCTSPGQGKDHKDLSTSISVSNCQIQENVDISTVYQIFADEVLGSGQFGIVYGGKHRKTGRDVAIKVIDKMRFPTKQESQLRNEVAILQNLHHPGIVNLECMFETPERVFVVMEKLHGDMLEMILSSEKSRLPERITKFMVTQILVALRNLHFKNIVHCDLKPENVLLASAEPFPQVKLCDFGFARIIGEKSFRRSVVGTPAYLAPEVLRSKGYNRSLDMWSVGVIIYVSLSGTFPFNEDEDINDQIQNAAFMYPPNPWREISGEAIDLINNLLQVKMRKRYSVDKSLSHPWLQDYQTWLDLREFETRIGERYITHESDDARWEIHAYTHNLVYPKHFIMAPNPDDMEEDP
Conditions: at 0.1 µM.

Assay [13] has as its target T4, Serine/threonine-protein kinase D3 (Homo sapiens). The following applies: at 1 µM.
Assay [14] deals with T5, cGMP-dependent protein kinase 1 (Homo sapiens) (UniProt Q13976).
T5 sequence (whole entry): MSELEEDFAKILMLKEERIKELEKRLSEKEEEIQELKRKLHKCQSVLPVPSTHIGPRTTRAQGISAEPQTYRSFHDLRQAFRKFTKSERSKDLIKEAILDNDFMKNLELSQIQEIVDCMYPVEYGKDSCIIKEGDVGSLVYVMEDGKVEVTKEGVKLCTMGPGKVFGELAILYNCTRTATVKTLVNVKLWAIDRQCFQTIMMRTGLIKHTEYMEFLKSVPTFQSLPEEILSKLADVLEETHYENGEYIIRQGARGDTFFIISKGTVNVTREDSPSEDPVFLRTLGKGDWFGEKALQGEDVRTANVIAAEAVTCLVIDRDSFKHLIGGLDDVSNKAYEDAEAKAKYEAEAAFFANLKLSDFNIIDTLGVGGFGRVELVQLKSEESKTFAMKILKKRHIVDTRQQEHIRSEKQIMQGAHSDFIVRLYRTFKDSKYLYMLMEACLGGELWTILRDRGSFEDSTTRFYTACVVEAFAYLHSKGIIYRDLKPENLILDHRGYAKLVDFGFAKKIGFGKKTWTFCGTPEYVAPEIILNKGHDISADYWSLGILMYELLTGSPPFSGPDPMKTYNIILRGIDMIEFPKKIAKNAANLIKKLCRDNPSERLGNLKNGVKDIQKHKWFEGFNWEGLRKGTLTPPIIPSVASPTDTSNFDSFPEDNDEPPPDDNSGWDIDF
The following applies: at 0.1 µM.

In assay [15] the target is T5, cGMP-dependent protein kinase 1 (Homo sapiens). Conditions: at 1 µM.
The target in assay [16] is T6, cGMP-dependent protein kinase 2 (Homo sapiens) (UniProt Q13237).
T6 sequence (whole entry): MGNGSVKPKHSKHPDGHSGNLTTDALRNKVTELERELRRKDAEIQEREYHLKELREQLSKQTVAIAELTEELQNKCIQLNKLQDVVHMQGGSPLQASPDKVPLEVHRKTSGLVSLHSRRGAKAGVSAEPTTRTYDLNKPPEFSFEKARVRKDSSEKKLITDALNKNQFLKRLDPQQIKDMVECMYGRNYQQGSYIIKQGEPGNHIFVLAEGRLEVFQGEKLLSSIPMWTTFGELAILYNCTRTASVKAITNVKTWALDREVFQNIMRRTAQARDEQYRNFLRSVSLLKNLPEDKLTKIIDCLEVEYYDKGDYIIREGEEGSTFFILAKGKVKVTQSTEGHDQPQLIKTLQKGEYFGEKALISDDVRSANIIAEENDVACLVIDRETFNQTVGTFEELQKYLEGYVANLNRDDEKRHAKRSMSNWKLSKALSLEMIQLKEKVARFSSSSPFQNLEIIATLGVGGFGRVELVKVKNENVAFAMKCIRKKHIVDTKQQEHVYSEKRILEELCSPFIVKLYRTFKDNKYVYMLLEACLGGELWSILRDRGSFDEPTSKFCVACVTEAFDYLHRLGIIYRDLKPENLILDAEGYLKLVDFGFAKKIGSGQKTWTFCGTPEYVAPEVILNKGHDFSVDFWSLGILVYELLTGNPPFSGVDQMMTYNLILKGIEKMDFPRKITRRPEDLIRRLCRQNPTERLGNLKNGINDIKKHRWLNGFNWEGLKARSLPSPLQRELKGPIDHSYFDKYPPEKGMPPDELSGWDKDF
The following applies: at 0.1 µM.

Assay [17] concerns the target T6, cGMP-dependent protein kinase 2 (Homo sapiens). Conditions: at 1 µM.
The target of assay [18] is T7, cAMP-dependent protein kinase catalytic subunit PRKX (Homo sapiens) (UniProt P51817).
T7 sequence (whole entry): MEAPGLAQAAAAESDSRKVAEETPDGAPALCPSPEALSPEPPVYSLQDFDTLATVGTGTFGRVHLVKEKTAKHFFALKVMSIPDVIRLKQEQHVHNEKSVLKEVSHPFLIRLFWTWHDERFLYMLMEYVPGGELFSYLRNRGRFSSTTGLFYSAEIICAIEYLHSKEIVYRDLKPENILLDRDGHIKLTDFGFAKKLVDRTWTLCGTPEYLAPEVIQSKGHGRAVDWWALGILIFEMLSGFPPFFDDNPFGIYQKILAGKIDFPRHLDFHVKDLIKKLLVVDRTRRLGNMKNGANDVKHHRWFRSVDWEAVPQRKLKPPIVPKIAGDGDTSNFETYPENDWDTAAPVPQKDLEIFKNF
Conditions: at 0.1 µM.

Assay [19] concerns the target T7, cAMP-dependent protein kinase catalytic subunit PRKX (Homo sapiens). Conditions: at 1 µM.
Assay [20] addresses Rho-associated protein kinase 1 (Homo sapiens) (UniProt Q13464). The following applies: at 0.1 µM.

Data on 1 compound can be found in ChEMBL document CHEMBL1961873, “Compounds: GSK PKIS; Assays: Nanosyn kinase panel” (2012).

SMILES strings stand for the structures.

Broadly, the inhibition is the change of the read-out against control, counted positive when it falls.

Chain of Rho-associated protein kinase 1 (Homo sapiens) (Q13464 2-1354 limits assumed): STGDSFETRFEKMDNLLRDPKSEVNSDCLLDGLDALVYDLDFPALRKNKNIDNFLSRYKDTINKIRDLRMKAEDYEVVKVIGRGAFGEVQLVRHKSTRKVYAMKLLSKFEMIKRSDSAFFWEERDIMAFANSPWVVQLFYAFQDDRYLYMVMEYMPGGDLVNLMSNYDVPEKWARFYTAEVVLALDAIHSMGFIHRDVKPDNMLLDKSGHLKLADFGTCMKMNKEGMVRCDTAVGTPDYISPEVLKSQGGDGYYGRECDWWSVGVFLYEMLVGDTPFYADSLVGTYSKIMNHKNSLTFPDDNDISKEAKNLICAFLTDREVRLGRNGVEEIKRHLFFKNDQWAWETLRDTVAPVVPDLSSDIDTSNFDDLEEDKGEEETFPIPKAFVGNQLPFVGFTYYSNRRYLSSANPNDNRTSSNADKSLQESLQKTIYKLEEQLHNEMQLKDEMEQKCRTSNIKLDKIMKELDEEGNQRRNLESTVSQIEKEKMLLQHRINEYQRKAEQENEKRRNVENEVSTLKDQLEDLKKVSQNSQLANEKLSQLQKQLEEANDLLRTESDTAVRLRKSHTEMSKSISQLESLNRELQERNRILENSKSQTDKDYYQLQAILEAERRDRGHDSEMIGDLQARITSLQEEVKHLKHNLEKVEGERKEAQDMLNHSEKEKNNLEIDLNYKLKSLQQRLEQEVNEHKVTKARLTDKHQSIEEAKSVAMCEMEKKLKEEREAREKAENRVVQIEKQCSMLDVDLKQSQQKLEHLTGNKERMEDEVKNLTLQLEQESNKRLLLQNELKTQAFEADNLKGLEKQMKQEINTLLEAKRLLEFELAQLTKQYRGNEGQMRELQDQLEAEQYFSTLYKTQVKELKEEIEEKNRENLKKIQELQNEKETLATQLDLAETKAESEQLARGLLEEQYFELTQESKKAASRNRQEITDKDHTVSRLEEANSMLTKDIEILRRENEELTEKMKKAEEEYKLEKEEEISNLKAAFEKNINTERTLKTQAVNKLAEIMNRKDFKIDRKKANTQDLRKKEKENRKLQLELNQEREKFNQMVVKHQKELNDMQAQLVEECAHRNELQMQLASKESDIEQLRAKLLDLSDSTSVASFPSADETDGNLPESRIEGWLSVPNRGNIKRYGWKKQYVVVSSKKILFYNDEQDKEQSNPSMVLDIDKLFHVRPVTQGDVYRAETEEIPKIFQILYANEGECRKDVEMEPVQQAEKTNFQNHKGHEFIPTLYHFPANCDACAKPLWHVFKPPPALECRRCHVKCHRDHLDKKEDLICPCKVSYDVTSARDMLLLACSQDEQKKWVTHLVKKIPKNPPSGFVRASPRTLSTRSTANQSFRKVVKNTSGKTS

As to `Cc1ccc(C(=O)NC2CCC2)cc1-c1ccc(C(=O)NCC2CC2)cc1`, the inhibition in [1] is 0.94%; in assay [2] it was 2.17%; in assay [3], 2.33%; in assay [4], 0.68%; in [5], -0.42%; in assay [6], 0.24%. In addition, the inhibition in assay [7] was determined as 0.53%; in assay [8] it was 2.65%; in assay [9], 3.61%; in [10] it was 2.36%; in assay [11], 2.79%; in assay [12], 2.86%. Also, the inhibition came to 2.6% in [13]; 3.87% in assay [14]; 3.84% in assay [15]; 1.07% in assay [16]; 3.54% in assay [17]; 1.55% in [18]. The inhibition in assay [19] was -0.61%; in assay [20], 1.21%.
